HPGD inh: HPGD (human) dehydrogenase inhibition; P15428; purified HPGD, NADH fluorescence kinetic, PGE2 substrate; Potency, µM, for inactives: at the highest dose activity change, negative = inhibition, actives largely listed as inhibitors; 4.3% of 150,000 active; AID 894; active means well fitted inhibition curve with a large enough effect, not every such curve was filed as active; inconclusive means small, poorly fitted or top-dose-only effect, or another doubt; inactive means no such curve, though single readings can be large or run the other way; further: on the % scale 0 is the no-effect control and ±100 the full control effect
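20 nM HPGD preincubated 15 min at room temperature with compound in 50 mM Tris-HCl pH 8, 0.01% Tween 20. Started with 1 mM NAD+ and 30 uM prostaglandin E2; NADH fluorescence (360/450 nm) read 5 times over 30-s intervals, last minus first.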
ALDH1A1 block: blocks purified human ALDH1A1 activity | P00352 | Purified ALDH1A1, NADH fluorescence, propionaldehyde substrate | Potency, µM (highest dose often 75.3 µM), inactives show at the highest dose activity, negative = inhibition, most hits filed as inhibitors | 7.3% of 220,000 active | AID 1030; active means well fitted inhibition curve with a large enough effect, not every such curve was filed as active; inconclusive means small, poorly fitted or top-dose-only effect, or another doubt; inactive means no such curve, though single readings can be large or run the other way;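 further: plate controls were no enzyme wells and a reference inhibitor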
Target sequence (P00352 whole entry, looked up): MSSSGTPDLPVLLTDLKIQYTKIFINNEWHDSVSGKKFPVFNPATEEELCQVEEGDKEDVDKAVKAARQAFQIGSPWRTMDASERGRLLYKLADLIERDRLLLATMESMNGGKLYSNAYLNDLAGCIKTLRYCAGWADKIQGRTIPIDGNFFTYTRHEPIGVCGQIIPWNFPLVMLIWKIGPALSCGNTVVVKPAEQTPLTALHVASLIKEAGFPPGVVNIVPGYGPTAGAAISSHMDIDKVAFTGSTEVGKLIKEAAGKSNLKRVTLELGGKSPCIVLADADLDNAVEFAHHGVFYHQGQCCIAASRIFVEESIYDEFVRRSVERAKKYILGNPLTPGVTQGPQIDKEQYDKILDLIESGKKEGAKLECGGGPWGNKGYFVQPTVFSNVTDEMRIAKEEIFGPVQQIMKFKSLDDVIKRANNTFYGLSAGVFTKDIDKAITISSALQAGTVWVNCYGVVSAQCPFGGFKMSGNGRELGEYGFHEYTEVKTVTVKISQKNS
Lamin A splicing: LMNA splicing modulation | HeLa LMNA splicing GFP/RFP minigene ratio, 48 h | Potency, µM (series often up to 46.1 µM), for inactives: at the top dose ratio change, negative = inhibition, actives largely listed as inhibitors | 0.01% of 200,000 active | AID 1487; active means well fitted inhibition curve with a large enough effect in the signal ratio, with a control signal flat, not every such curve was filed as active; inconclusive means small, poorly fitted or top-dose-only effect, or effect the other way, or a change in a side signal; the % refers to the signal ratio; further: on the % scale 0 is the no-effect control and ±100 the full control effect
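S3 HeLa stable clones carrying a lamin A-EGFP splicing minigene plus DsRed2 were seeded at 600 cells/well in Opti-MEM with 2% FBS, pin-dosed and incubated 48 h at 37°C. Acumen cytometry (488 nm) gave the GFP/RFP total-intensity ratio.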
HTT aggregate: mutant huntingtin aggregation inhibition; Potency, µM (titrated, usually from 46.1 µM), for the others: top-dose activity change, negative = inhibition, usual class: inhibitors; 1.1% of 220,000 active; PC12 HttQ103-GFP aggregates, Acumen cytometry, 40 h; further: on the % scale 0 is the no-effect control and ±100 the full control effect; nearly all actives have a fitted effect of over 60% in size
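Read-out: GFP aggregate count by laser scanning cytometer (488 nm excitation, 500-530 nm emission, 1–25 µm objects >6 SD above background). Cells: PC12, inducible HTTex1-Q103-GFP, 100 nM tebufenozide; compounds titrated.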
HTT ATP protect: cytoprotection in Huntington HTT-Q103 PC12 cell model. PC12 HTT-Q103 induced, cytoprotection, ATP luminescence, 40 h. Potency, µM (doses to about 56.4 µM), inactives show cytoprotection (ATP increase), actives largely listed as activators. 0.14% of 230,000 active. AID 1471; further: % of control where 0% means no effect; nearly all actives have a fitted effect of over 45% in size
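PC12 cells with ecdysone-inducible HTT exon 1 Q103-GFP, induced with 100 nM tebufenozide and co-treated with library compounds in a dose series (1536-well, 1500 cells/well). Cytoprotection read as ATP content by ATPlite luminescence.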
Starred values were filed as active, the others as inactive; ? = inconclusive; . = not tested or not shown; [ ] = dose if it differs, or a comment. In the library only some 8.8% were active in any assay of this set; here they are far more common. Unless noted, the call rests on the fitted dose curve; in most records, active means well fitted curve in the direction sought with a large enough effect; inconclusive means small, poorly fitted or top-dose-only effect, or another doubt; inactive means no such curve, though single readings can be large; an effect the other way counts as inactive or inconclusive. Potency means the concentration at half of the fitted maximal effect.

SMILES	HPGD inh	ALDH1A1 block	Lamin A splicing	HTT aggregate	HTT ATP protect
CCOc1cc(/C=N/O)cc(Br)c1OCC(=O)NCc1ccccc1	18µM*	?	?	16%	5%[0.074 µM]
Cc1ccc(-n2cnnn2)cc1S(N)(=O)=O	.	.	1%[46 µM]	.	.
CC1CCN(S(=O)(=O)c2cc([N+](=O)[O-])ccc2Cl)CC1	.	3.5µM*	.	2%	9%
COc1ccc(NC(=O)c2cnc(SCC(=O)Nc3nc4ccc(C)cc4s3)n(C)c2=O)cc1	.	.	12%[46 µM]	.	.
CCSc1nnc(-c2ccc(Cl)cc2Cl)o1	14µM*	?	5%	2%	-20%
COc1cc(Cl)ccc1NC(=S)N(CCCN1CCOCC1)Cc1cn(C)c2ccccc12	?	?	?	?	-43%[10 µM]
CC1(C)Cc2c(sc3nc(C4CC4)n(N)c(=O)c23)CO1	.	.	.	7%[9.22 µM]	-8%[10 µM]
Cc1cccc(N2CCN(C(=O)Cn3sc4nc(C)cc(C)c4c3=O)CC2C)c1 (configuration not stated)	3.2µM*	3.5µM*	5%	-11%	-122%
O=C(COC(=O)CCc1ccccc1)NC12CC3CC(CC(C3)C1)C2	.	-9%	3%[46 µM]	-6%	30%[10 µM]
CCOc1ccc(S(=O)(=O)NCCc2csc(-c3ccc(Cl)cc3)n2)cc1	.	.	6%[46 µM]	.	.
CS(=O)(=O)c1ccc(CNC(=O)[C@H]2C[C@@H]2[C@H](NP(=O)(c2ccccc2)c2ccccc2)c2ccccc2)cc1	-3%	8%	.	.	-10%
CCOc1ccc(N(CC(=O)Nc2ccc(OC)cc2)S(=O)(=O)c2ccc(Cl)cc2)cc1	.	.	0%[46 µM]	.	.
CCOC(=O)c1c(C)nc2sc3c(=O)[nH]cnc3c2c1-c1ccc(OC)cc1	?	?	-3%	7%	.
CCOC(=O)C1CCCN(C2CC(=O)N(c3cccc(C(F)(F)F)c3)C2=O)C1 (configuration not stated)	-5%	8.9µM*	-1%	23%	13%[10 µM]
O=C1CCC=C1C(O)c1ccc(Cl)cc1 (configuration not stated)	-5%	-8%	.	.	-11%
Cc1cc(C(F)(F)F)nn1Cc1ccc(C(=O)NCc2ccco2)o1	?	18µM*	15%	0%	-31%
COC(=O)c1ccccc1NC(=O)CSc1nc(N)cc(N)n1	-16%	25µM*	9%	11%	-11%
CCOC(=O)c1c(NS(C)(=O)=O)sc2c1CCC(C)C2 (configuration not stated)	-7%	?	10%	0%	8%
CCOC(=O)C1CCN(c2ncnc3c2nnn3Cc2ccccc2Cl)CC1	.	?	15%[46 µM]	13%[9.22 µM]	-10%[10 µM]
Cc1ccc(-c2nc(SCC(N)=O)c(C#N)c3c2CCCC3)cc1	?	?	6%	10%[1.84 µM]	7%
O=C(C(Cc1ccccc1)n1cccc1)N1CCCCC1 (configuration not stated)	13µM*	3%	-3%	-18%	9%
CC1=Nc2ccccc2N=C(NC(=O)c2ccccc2)C1c1ccccc1 (configuration not stated)	.	?	.	?	-8%
COc1ccccc1-c1nccc(Nc2ccc(F)cc2)n1	.	-7%	?	.	-64%
CCOC(=O)c1c(N)sc2c1CCC(C)C2 (configuration not stated)	?	13µM*	?	-20%	10%[10 µM]
COc1cccc(C(=O)Nc2ccc3nc(SCC(=O)N4CCc5ccccc54)sc3c2)c1	.	.	10%[46 µM]	.	.
SMILES	HPGD inh	ALDH1A1 block	Lamin A splicing	HTT aggregate	HTT ATP protect
O=C(NCC(=O)N(Cc1ccccc1)C(C(=O)NC1CCCC1)c1ccco1)c1ccco1 (configuration not stated)	-2%	?	4%	1%	-19%[10 µM]
O=C(Nc1ccc2c(c1)OCO2)C(c1ccccc1)N1CCN(C(=O)c2ccco2)CC1 (configuration not stated)	-19%	3µM*	13%	7%	-2%[10 µM]
O=S(=O)(c1ccccc1)c1nc(-c2cccs2)oc1NCC1CCCO1 (configuration not stated)	-22%	?	5%	-10%	-8%[0.074 µM]
CC(=O)c1c(COC(=O)c2ccccc2)nc2ccccc2[n+]1[O-]	14µM*	?	-5%	-8%	-12%
CCn1c(SCc2cccc(Br)c2)nnc1-c1nonc1NC(C)=O	.	.	-4%[46 µM]	.	.
CCN(CC)S(=O)(=O)c1ccc2c(c1)nc(CCC(=O)O)n2C	.	11µM*	-3%[46 µM]	19%[9.22 µM]	13%[10 µM]
CCOc1ccc(-c2cn3ccccc3n2)cc1[N+](=O)[O-]	-7%	?	-7%	27%	-35%[10 µM]
O=C(Cc1cccs1)NC1C(=O)N2C(C(=O)[O-])=C(C[n+]3ccccc3)CSC12 (configuration not stated)	32µM*	28µM*	?	-10%	-11%
Cc1ccc2cc3cc(C(=O)N4CCCCC4C)oc3nc2c1 (configuration not stated)	16µM*	?	15%	-7%	-97%
C[C@@H]1C[C@](C)(C(=O)c2ccco2)C=C1c1ccco1	-8%	14µM*	.	.	-44%
CN1/C(=C\C(=S)NC(=O)c2ccc([N+](=O)[O-])cc2)C(C)(C)c2ccccc21	-1%	35µM*	-17%	?	32%[10 µM]
COC(=O)c1ccccc1NC(=O)CSc1nc(C)cc(C)n1	.	-6%	.	-13%	-23%
CSCCC(NC(=O)c1ccc(C(C)(C)C)cc1)C(=O)O (configuration not stated)	.	2%	-8%[46 µM]	-5%	-3%
CCOc1ccccc1NC(=O)C(NCC1(N2CCCCC2)CCCCC1)c1ccccc1 (configuration not stated)	.	?	.	?	-14%
CCN(CC)c1nn2c(=O)c(C(=O)NCc3ccc(F)cc3)cnc2s1	.	.	11%[46 µM]	.	.
CCOC(=O)c1ccc(-n2c(N)c(C(=O)OC)c3nc4ccccc4nc32)cc1	.	.	-7%[46 µM]	.	.
COc1ccc(OC)c(CCNc2ncnc3onc(-c4ccc(Cl)cc4)c23)c1	.	.	10%[46 µM]	.	.
O=C(NCc1ccc(F)cc1)C(=O)NCC(c1ccc2c(c1)OCO2)N1CCOCC1 (configuration not stated)	.	.	2%[46 µM]	.	.
CCOc1cc(C(=S)N2CCOCC2)ccc1OS(=O)(=O)c1ccccc1[N+](=O)[O-]	16µM*	-1%	?	3%	.
COc1cccc(Nc2nc3ccc(OC)cc3s2)c1	.	19%	.	?	-62%
O=S(=O)(c1ccccc1)c1ncc(C(F)(F)F)cc1Cl	.	10µM*	?	?	6%[10 µM]
